# Data published in PubChem BioAssay AID1159580 (chemical genetic matrix, 2015).
# In all, about 5,500 compounds went through this assay and about 2,000 (36%) were called active. Another 18% or so got no clear call; they are omitted. This is one part of the list. Values without a mark were called inactive. Rule as the data show it: active = normalized growth mostly below about 0.91 (no sharp cut-off); inconclusive = no clear call, values can overlap the other calls; inactive = mostly above about 0.92.
# Assay: chemical genetic growth profiling, strain panel (AID 1159580);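 also: tested at 20 µM; growth read once vehicle control cultures reached saturation at 30 °C; 1 = growth at the plate median or of vehicle wells; lower values mean less growth of the strain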
# Settings: S. cerevisiae deletion strains, growth OD
# [1] = locus YHR030C, strain SLT2, stronger effect = lower value
# [2] = locus YHR079C, strain IRE1, stronger effect = lower value
# [3] = locus YJL095W, strain BCK1, stronger effect = lower value
# [4] = locus YJR066W, strain TOR1, stronger effect = lower value
# [5] = locus YLR113W, strain HOG1, stronger effect = lower value
# [6] = locus YNL183C, strain NPR1, stronger effect = lower value
# [7] = locus YOR231W, strain MKK1, stronger effect = lower value
# [8] = locus YPL256C, strain CLN2, stronger effect = lower value
smiles,measurement,setting,value
Nc1cccc2c1C(=O)c1ccccc1-2,normalized growth,"locus YAL013W, strain DEP1, stronger effect = lower value",0.676 (active)
same,normalized growth,"locus YBR229C, strain ROT2, stronger effect = lower value",0.313 (active)
same,normalized growth,"locus YCL061C, strain MRC1, stronger effect = lower value",0.438 (active)
same,normalized growth,"locus YDL101C, strain DUN1, stronger effect = lower value",0.368 (active)
same,normalized growth,"locus YDR150W, strain NUM1, stronger effect = lower value",0.95
same,normalized growth,"locus YEL061C, strain CIN8, stronger effect = lower value",0.516 (active)
same,normalized growth,"locus YGR078C, strain PAC10, stronger effect = lower value",0.617 (active)
same,normalized growth,[1],0.134 (active)
same,normalized growth,"locus YHR087W, strain rtc3, stronger effect = lower value",0.0566 (active)
same,normalized growth,"locus YJR043C, strain POL32, stronger effect = lower value",0.756 (active)
same,normalized growth,"locus YJR075W, strain HOC1, stronger effect = lower value",0.0797 (active)
same,normalized growth,"locus YKL190W, strain CNB1, stronger effect = lower value",0.046 (active)
same,normalized growth,"locus YLR039C, strain RIC1, stronger effect = lower value",0.06 (active)
same,normalized growth,"locus YLR058C, strain SHM2 (second series), stronger effect = lower value",0.0581 (active)
same,normalized growth,"locus YLR085C, strain ARP6, stronger effect = lower value",0.0974 (active)
same,normalized growth,"locus YLR262C, strain YPT6, stronger effect = lower value",0.138 (active)
same,normalized growth,"locus YML094W, strain GIM5, stronger effect = lower value",0.553 (active)
same,normalized growth,"locus YMR219W, strain ESC1, stronger effect = lower value",0.664 (active)
same,normalized growth,"locus YMR263W, strain SAP30, stronger effect = lower value",0.837 (active)
same,normalized growth,"locus YNL153C, strain GIM3, stronger effect = lower value",0.125 (active)
same,normalized growth,"locus YNL298W, strain CLA4 (second series), stronger effect = lower value",0.267 (active)
same,normalized growth,"locus YNL322C, strain KRE1, stronger effect = lower value",1.03
same,normalized growth,"locus YNR030W, strain Alg12, stronger effect = lower value",0.729 (active)
same,normalized growth,"locus YOL006C, strain TOP1, stronger effect = lower value",0.0699 (active)
same,normalized growth,"locus YPL055C, strain LGE1, stronger effect = lower value",0.6 (active)
same,normalized growth,"locus YPL241C, strain CIN2, stronger effect = lower value",0.675 (active)
same,normalized growth,"locus YPR135W, strain CTF4, stronger effect = lower value",0.167 (active)
O=C1c2ccccc2C(=O)C1(O)C1(O)C(=O)c2ccccc2C1=O,normalized growth,[1],1.04
same,normalized growth,[2],1.04
same,normalized growth,[3],1.04
same,normalized growth,[4],0.953
same,normalized growth,[5],1.03
same,normalized growth,[6],0.984
same,normalized growth,[7],1.05
same,normalized growth,[8],1.07
COC1=C(OC)C(=O)C(CCCCCCCCCCO)=C(C)C1=O,normalized growth,[1],0.964
same,normalized growth,[2],0.937
same,normalized growth,[3],0.982
same,normalized growth,[4],0.934
same,normalized growth,[5],0.922
same,normalized growth,[6],0.92
same,normalized growth,[7],0.972
same,normalized growth,[8],0.964
